Data: PubChem BioAssay AID1508636 (National Center for Advancing Translational Sciences (NCATS), 2021)
Results filed as inconclusive are left out. A call without a number means that no potency is given here. Calls of active or inactive are those of the source. Calls follow the shape of the dose curve; as a rule, active = well fitted inhibition curve with a large enough effect; inconclusive = small, poorly fitted or top-dose-only effect; inactive = flat fitted curve, though single readings scatter. *1 amine or outer side, *2 acyl side, *3 side chain or, on linkers, in order; H or OH if unused. Where a SMILES comes first, the peptide text is derived from it. [ ]: non-standard residue; d: D form. X1 = O=C([C@@H](CC(O)CCl)O[*:1])[*:2]; aIle = CC[C@@H](C)[C@H](N)C(=O)O; NMeV = CN[C@H](C(=O)O)C(C)C; NMeA = CN[C@@H](C)C(=O)O; βAla = NCCC(=O)O

Molecular target: ATP-dependent translocase ABCB1 (Homo sapiens) (UniProt P08183)
Sequence (P08183 whole entry, looked up): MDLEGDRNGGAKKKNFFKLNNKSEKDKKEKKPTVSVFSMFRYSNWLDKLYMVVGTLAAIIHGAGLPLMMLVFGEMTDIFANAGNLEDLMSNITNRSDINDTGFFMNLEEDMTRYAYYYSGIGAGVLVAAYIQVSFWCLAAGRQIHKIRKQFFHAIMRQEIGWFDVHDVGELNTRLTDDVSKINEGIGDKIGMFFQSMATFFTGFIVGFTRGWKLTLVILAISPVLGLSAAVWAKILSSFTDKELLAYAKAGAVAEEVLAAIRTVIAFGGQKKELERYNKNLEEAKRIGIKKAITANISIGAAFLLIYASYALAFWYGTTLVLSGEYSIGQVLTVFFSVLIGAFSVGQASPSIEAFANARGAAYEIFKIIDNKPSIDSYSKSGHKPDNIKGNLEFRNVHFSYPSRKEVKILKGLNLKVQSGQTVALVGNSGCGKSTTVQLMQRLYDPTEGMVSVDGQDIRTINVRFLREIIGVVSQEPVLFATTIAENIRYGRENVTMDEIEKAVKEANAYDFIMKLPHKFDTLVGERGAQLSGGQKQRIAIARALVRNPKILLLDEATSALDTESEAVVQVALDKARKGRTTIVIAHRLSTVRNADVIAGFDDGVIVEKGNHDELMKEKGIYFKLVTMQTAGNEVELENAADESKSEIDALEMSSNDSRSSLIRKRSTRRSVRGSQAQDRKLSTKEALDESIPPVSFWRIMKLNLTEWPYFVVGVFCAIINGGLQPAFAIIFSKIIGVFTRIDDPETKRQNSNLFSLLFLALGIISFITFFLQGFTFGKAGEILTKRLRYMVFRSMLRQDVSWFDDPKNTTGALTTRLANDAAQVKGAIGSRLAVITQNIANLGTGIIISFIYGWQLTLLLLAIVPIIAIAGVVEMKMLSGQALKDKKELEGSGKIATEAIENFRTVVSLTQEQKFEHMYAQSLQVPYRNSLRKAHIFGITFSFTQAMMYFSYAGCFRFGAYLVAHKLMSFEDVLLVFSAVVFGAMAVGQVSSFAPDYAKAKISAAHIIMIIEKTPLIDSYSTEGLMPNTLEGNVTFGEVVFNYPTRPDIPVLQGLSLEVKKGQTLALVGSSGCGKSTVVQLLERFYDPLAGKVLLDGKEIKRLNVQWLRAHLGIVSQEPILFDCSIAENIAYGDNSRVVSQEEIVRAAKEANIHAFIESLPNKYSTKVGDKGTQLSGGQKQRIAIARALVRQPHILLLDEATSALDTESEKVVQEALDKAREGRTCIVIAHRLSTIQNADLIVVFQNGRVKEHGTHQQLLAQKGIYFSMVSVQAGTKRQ
Assay: qHTS for characterization and localization of zebrafish homologs of the human ABCB1 multidrug transporter: P-gp overexpressing MDR-19 cells
Description: The zebrafish has emerged as a potential model to study the blood-brain barrier (BBB) given its similarities with mammalian systems. However, little information has been available with regard to homologous ATP-binding cassette transporters expressed at the zebrafish BBB. Two transporters that are highly expressed at the human BBB are P-glycoprotein (P-gp, encoded by the ABCB1 gene) and ABCG2 (encoded by the ABCG2 gene). In this study, we focus on characterization of P-gp homologs in the zebrafish, which has two genes that are homologous to human ABCB1 - abcb4 and abcb5. We generated stably-transfected cell lines to determine their substrate specificities. […] Zebrafish abcb4 also colocalized with claudin 5 expression in brain endothelial cells.
A high-throughput screen was performed as previously described on empty vector transfected cells, P-gp-overexpressing MDR-19 cells and cells transfected with full-length zebrafish abcb4 (ZF Abcb4) or abcb5 (ZF Abcb5). Briefly, cells were plated into 1536-well plates at a density of 500 cells/well in 5 uL media. […] CellTiter-Glo reagent (Promega) was dispensed into the wells, incubated for 5 min and luminescence was read on a ViewLux instrument (Perkin-Elmer). […]

Structure (SMILES)	Potency
CC[C@@H](C)[C@@H]1NC(=O)[C@@H]2CCCN2C(=O)[C@@H](CC(O)CCl)OC(=O)CCNC(=O)[C@H](C)N(C)C(=O)[C@H](C(C)C)N(C)C1=O (some centres not stated) (cyclo([NMeA][βAla][X1]P[aIle][NMeV]))	inactive
C[C@@H]1[C@@H](CC(C[C@H]2O[C@@H]3O[C@]4(C)CC[C@@H]5[C@H](C)CC[C@@H]([C@H]2C)[C@@]35OO4)C[S+](=O)([O-])c2ccc(COC(=O)N(C)C)cc2)O[C@@H]2O[C@]3(C)CC[C@H]4[C@H](C)CC[C@@H]1[C@@]24OO3 (some centres not stated)	1320 nM (active)
